According to PubChem BioAssay (NCI):
Compounds without any hit were thinned out: in the full panel of roughly 83,000, 20% have a hit.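 Note: values are percent growth. 100 is the growth of untreated cells, values between 100 and 0 indicate rising inhibition; between -100 and 0 indicates cell death.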 Values without a mark were called inactive. The source made the active and inactive calls. Rule for the calls: active = growth percent below 10; inactive = the rest.

Experiments:
Experiment in all cases: NCI-60 one-dose screen, 48 h (100 = growth as untreated, 0 = no growth, -100 = all killed)
Details in all cases: 10 µM unless noted
SR leukemia = system: SR leukemia
RPMI-8226 leukemia = system: RPMI-8226 leukemia
OVCAR-8 ovarian = system: OVCAR-8 ovarian
OVCAR-5 ovarian = system: OVCAR-5 ovarian
OVCAR-4 ovarian = system: OVCAR-4 ovarian
SK-OV-3 ovarian = system: SK-OV-3 ovarian
IGROV1 ovarian = system: IGROV1 ovarian
OVCAR-3 ovarian = system: OVCAR-3 ovarian
HS 578T breast = system: HS 578T breast
NCI/ADR-RES ovarian = system: NCI/ADR-RES ovarian
T-47D breast = system: T-47D breast
BT-549 breast = system: BT-549 breast
MDA-MB-435 melanoma = system: MDA-MB-435 melanoma
SW-620 colon = system: SW-620 colon
MCF7 breast = system: MCF7 breast
HCT-116 colon = system: HCT-116 colon
HCC-2998 colon = system: HCC-2998 colon
KM12 colon = system: KM12 colon

SMILES | growth (SR leukemia) | growth (RPMI-8226 leukemia) | growth (OVCAR-8 ovarian) | growth (OVCAR-5 ovarian) | growth (OVCAR-4 ovarian) | growth (SK-OV-3 ovarian) | growth (IGROV1 ovarian) | growth (OVCAR-3 ovarian) | growth (HS 578T breast) | growth (NCI/ADR-RES ovarian) | growth (T-47D breast) | growth (BT-549 breast) | growth (MDA-MB-435 melanoma) | growth (SW-620 colon) | growth (MCF7 breast) | growth (HCT-116 colon) | growth (HCC-2998 colon) | growth (KM12 colon)
C#Cc1ccc(C(=O)NCc2ccc(/C=C/C(=O)c3nccn3C)cc2)cc1 | 4.33% (active) | 6.86% (active) | 26.9% | 26.8% | 39% | 50.2% | 13.1% | 17.8% | 22.6% | 9.5% (active) | 34% | 51% | 26.2% | 10.5% | 12.2% | 14% | 9.76% (active) | 15.5%
COc1c(N2CC3CCCNC3C2)c(F)cc2c(=O)c(C(=O)N/N=C/c3ccccc3)cn(C3CC3)c12 (stereo unspecified) | 8.2% (active) | 73.1% | 99.9% | 107% | 93.1% | 111% | 99.6% | 102% | 97.7% | 104% | 101% | 106% | 101% | 102% | 84.1% | 81.1% | 113% | 101%
Cn1ccnc1C(=O)/C=C/c1ccc(CNC(=O)c2ccc(F)cc2)cc1 | 8.69% (active) | 13% | 47.1% | 17.4% | 42% | 77.8% | 23.1% | 15.1% | 40.4% | 18.9% | 33.4% | 43.2% | 44.1% | 9.37% (active) | 11.6% | 13.2% | 35.9% | 22.1%
CCCCCCCn1cc2c(NCCc3ccccc3)ncnc2n1 | 85.4% | 92.4% | 99.9% | 108% | 101% | 113% | 97.5% | 121% | 88.5% | 98.7% | 94.5% | 100% | 96.6% | 92.8% | 86.9% | 96.6% | 116% | 97%
N#Cc1cnc2ccc(-c3cnc(N)nc3)cc2c1N1CCc2cc(F)c(Cl)cc21 | 8.58% (active) | -16.9% (active) | 12% | 19.8% | 12.3% | 0.148% (active) | -44.6% (active) | 8.88% (active) | -22.5% (active) | 6.22% (active) | 9.38% (active) | 3.1% (active) | -1.22% (active) | 9.24% (active) | 5.81% (active) | 2.24% (active) | -3.03% (active) | 7.85% (active)
COc1ccc(C2CC(c3ccc(Nc4nc(NCCO)nc(N5CCOCC5)n4)cc3)=Nc3c(N)nc(N)nc3N2)cc1 (stereo unspecified) | 105% | 108% | 99.8% | 109% | 104% | 109% | 105% | 101% | 91.6% | 107% | 90.5% | 99.2% | 108% | 101% | 86.2% | 100% | 105% | 89%
Cc1ccc(-n2cc(/C=N/NC(=O)c3nc(N)n[nH]3)c(-c3ccc(S(C)(=O)=O)cc3)n2)cc1 | 79.3% | 100% | 100% | 105% | 101% | 104% | 98.4% | 95.7% | 108% | 100% | 97.5% | 101% | 87.9% | 93.3% | 94.2% | 104% | 115% | 105%
O=C(CN1CCN(c2cc(=O)n(-c3ccccc3)c3ccccc23)CC1)Nc1ccc(F)cc1 | 76.4% | 61.5% | 71.2% | 101% | 22.7% | 78.6% | 60.1% | 71.8% | 88.7% | 64.3% | 30.2% | 59.1% | 65.4% | 91.6% | 37.9% | 58.7% | 94.4% | 72.9%
Cc1ccc(C2=NN(C)C(=O)C3(CCCC3)C2)cc1 | 113% | 111% | 102% | 102% | 106% | 110% | 110% | 110% | 109% | 102% | 102% | 117% | 107% | 103% | 89.8% | 104% | 110% | 104%
NC(N)=Nc1ccc(Oc2ccc(Nc3ccc(Cl)c(C(F)(F)F)c3)cc2)cc1 | -4.22% (active) | 41.9% | 55.1% | 66.2% | 52.3% | 89.4% | -7.75% (active) | -21.8% (active) | 56.1% | 91.9% | 41.1% | 86.1% | 40.3% | 25.6% | 2.64% (active) | 11.3% | 1.24% (active) | 5.94% (active)
C=CC(=O)N1CCC=C(c2cc3c(N[C@H](C)c4ccccc4)ncnc3[nH]2)C1 | 32.9% | 41.8% | 66.4% | 49.8% | 45.4% | -6.72% (active) | 14.5% | 56.2% | 69% | 73.7% | 29.7% | 89.8% | 74.5% | 91.7% | 49.5% | 71.8% | 93.8% | 90.5%
COC(=O)C(Cc1ccccc1)Nc1nc(NC(Cc2ccccc2)C(=O)OC)nc(N2CCOCC2)n1 (stereo unspecified) | 100% | 98.5% | 99.6% | 106% | 107% | 103% | 98.6% | 111% | 101% | 111% | 101% | 112% | 105% | 112% | 97.8% | 99.2% | 110% | 99.7%
N/C(=N\C(N)=N\c1nc2ccccc2s1)c1ccncc1Cl | 39.4% | 11.6% | 49% | 61.1% | 104% | 41.8% | 34.2% | 19.8% | 35.7% | 25.2% | 55.4% | 43.8% | 6.13% (active) | 24.1% | 75.6% | 23.3% | 76.6% | 24.1%
CC(C)c1ccc(NCc2cn(-c3ccc(C(=O)O)cc3)nc2-c2cc(C(F)(F)F)cc(C(F)(F)F)c2)cc1 | 101% | 65.7% | 85% | 103% | 96.2% | 90.5% | 92.7% | 80.9% | 68% | 82.8% | 71% | 102% | 91% | 86.8% | 75.3% | 84% | 97% | 82.5%
NC(N)=Nc1ccc(Oc2cccc(Nc3ccc(Br)c(C(F)(F)F)c3)c2)cc1 | -43.5% (active) | -44.1% (active) | 51.2% | 40.3% | 39.8% | 67.4% | 0.582% (active) | 13.7% | 9.28% (active) | 93.7% | 22.4% | 42.7% | 8.6% (active) | -31% (active) | -1.08% (active) | -25% (active) | -28.1% (active) | -27.2% (active)
CCOP(=O)(OCC)OC[C@]12CCC(C)(C)C=C1[C@H]1CC[C@@H]3[C@@]4(C)CC[C@H](OP(=O)(OCC)OCC)C(C)(C)[C@@H]4CC[C@@]3(C)[C@]1(C)CC2 | -27.4% (active) | -43% (active) | -27.3% (active) | -26.8% (active) | -1.21% (active) | -2.62% (active) | -20% (active) | -85.5% (active) | -13.5% (active) | 0.702% (active) | 13.5% | -20.2% (active) | -38.4% (active) | -48.4% (active) | -47.5% (active) | -59.8% (active) | -50.9% (active) | 3.6% (active)
C=C1CC[C@@H]2[C@]3(C)COC(c4ccccc4)O[C@@H]3CC[C@@]2(C)[C@@H]1C/C=C1/C(=O)OC[C@H]1O (stereo partly specified) | 36.9% | 28.2% | 56.6% | 105% | 83.4% | 119% | 89.3% | 63.8% | 101% | 57% | 70.6% | 63.8% | 81.4% | 49.7% | 46.1% | 38.4% | 108% | 86.1%
